# The list is not random: actives were taken first. Their share in the collection is about 8.9%.
# KB-V1 MDR tox: qHTS assay for MDR1-selective chemotherapeutics: Primary screen using the drug-selected MDR subline cells KB-V1. KB-V1 MDR cells viability, CellTiter-Glo, 72 h. Potency, µM (titrated, usually from 46.1 µM), most hits filed as cytotoxic. 3.4% of 400,000 active; note: nearly all actives have a fitted effect of over 60% in size
#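 KB-V1 MDR subline cells in DMEM (phenol-red free, 10% FBS) exposed to compounds in qHTS concentration series for 72 h at 37 degrees C. Viability read by CellTiter-Glo luminescence; concentration-effect curves fitted after normalization and correction.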
# SW480 rerep: A quantitative high throughput screen for small molecules that induce DNA re-replication in SW480 colon adenocarcinoma cells; SW480 DNA re-replication, Hoechst DNA content imaging, 48 h; Potency, µM (series often up to 46.1 µM), most hits filed as activators; 1.8% of 340,000 active; AID 624297, 2012; note: nearly all actives have a fitted effect of over 55% in size
#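 Quantitative HTS format with DMSO vehicle controls; 48 hr drug incubation at 37 C, then 40 min Hoechst staining and scanning imager measurement at 405 nm excitation.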
# MCF10A rereplic: A quantitative high throughput screen for small molecules that induce DNA re-replication in MCF 10a normal breast cells; 2.9% of 350,000 active; MCF 10A DNA re-replication, Hoechst nuclear intensity, 48 h; Potency, µM (titrated, usually from 46.1 µM), usual class: activators; note: nearly all actives have a fitted effect of over 50% in size
# D3 antag: qHTS of D3 Dopamine Receptor Antagonist: qHTS | D3R cells, DiscoveRx beta-arrestin luminescence, antagonist mode; stronger effect = lower value | max response, negative = inhibition, % | 2.5% of 360,000 active; in the data active = max response below about -50%; inconclusive = no clear call, values can overlap the other calls
# Target sequence (P35462 whole entry, looked up): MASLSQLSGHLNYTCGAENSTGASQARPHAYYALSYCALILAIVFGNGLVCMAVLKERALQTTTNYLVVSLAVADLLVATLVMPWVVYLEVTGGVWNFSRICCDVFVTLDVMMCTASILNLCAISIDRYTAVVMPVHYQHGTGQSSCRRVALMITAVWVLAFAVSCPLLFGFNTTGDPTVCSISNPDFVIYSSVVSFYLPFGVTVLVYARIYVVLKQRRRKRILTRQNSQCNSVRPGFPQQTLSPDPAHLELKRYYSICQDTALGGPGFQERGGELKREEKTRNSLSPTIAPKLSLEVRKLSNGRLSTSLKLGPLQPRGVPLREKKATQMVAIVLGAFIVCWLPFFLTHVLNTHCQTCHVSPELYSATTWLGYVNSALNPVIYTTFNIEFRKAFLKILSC
#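 Cells plated overnight at 1500 cells/well, then exposed to library compounds with dopamine controls for 90 minutes at 37 degrees C. DiscoveRx reagent added for 30–60 minutes at room temperature; luminescence read, quantitative HTS format.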
# KB-3-1 cytotox: qHTS assay for MDR1-selective chemotherapeutics: Primary screen using the parental adenocarcinoma cell KB-3-1; KB-3-1 viability, CellTiter-Glo ATP luminescence, 72 h; Potency, µM (highest dose often 46.1 µM), usual class: cytotoxic; 1.4% of 400,000 active; AID 1347075, 2019; note: nearly all actives have a fitted effect of over 60% in size
#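 72 h, 37 °C compound treatment of KB-3-1 parental cells; CellTiter-Glo added, 10 min, luminescence read. Data corrected against DMSO-only plates and normalized before curve fitting.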
# DRD3 agonist: qHTS of D3 Dopamine Receptor Agonist: qHTS | D3R DiscoveRx beta-arrestin cells, luminescence, 90 min | D(3) dopamine receptor (Homo sapiens), P35462 | 0.58% of 410,000 active | max activation, %; in the data active = max activation above about 30%
#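 Agonist-mode cell screen: cells plated at 1500/well and incubated overnight at 37 °C, then exposed to library compounds for 90 min at 37 °C. Detection reagent was added for 30–60 min at room temperature, and luminescence was read.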
# Numbers stand for hits; 0 = inactive; ? = inconclusive; - = no result shown; [ ] = remark or other dose. Unless noted, calls come from the whole dose curve; as a rule, active = well fitted curve in the direction sought with a large enough effect; inconclusive = small, poorly fitted or top-dose-only effect, or another doubt; inactive = no such curve, though single readings can be large; an effect the other way counts as inactive or inconclusive.
SMILES,KB-V1 MDR tox,SW480 rerep,MCF10A rereplic,D3 antag,KB-3-1 cytotox,DRD3 agonist
C=CCNc1nc(-c2c(C)nc3ncccn23)cs1,0,0,0,0,0,0
Cc1ccc(C(=O)OCCN2CCN(c3ncc(C(F)(F)F)cc3Cl)CC2)cc1,0,0,0,-83,0,0
CC1(C)CC(=O)c2cc(C(=O)Nc3cccc4ccccc34)c(=O)[nH]c2C1,0,-,-,-,0,-
COC(=O)c1ccc(NC(=O)c2cc(-c3ccncc3)nc3ccccc23)cc1,0,0,0,0,23µM,0
CCOC(=O)CN1CCc2c(C)nc3c(-c4ccc(OC)c(OC)c4)cnn3c21,8.2µM,?,?,0,0,0
CCOC(=O)C1=C(COC(=O)c2ccc(Br)c(S(=O)(=O)N3CCOCC3)c2)NC(=O)NC1C (stereo not drawn),0,0,0,0,0,0
COc1ccc(C(=O)Nc2cccc(/C=C/c3nc4ccccc4c(=O)[nH]3)c2)cc1,0,?,6.5µM,0,?,0
CCOc1ccc(S(=O)(=O)N2CCN(C(=O)c3cc([N+](=O)[O-])ccc3N3CCOCC3)CC2)cc1,0,0,0,0,0,0
CNc1nc(N)c([N+](=O)[O-])c(Nc2cccc(Cl)c2)n1,0,0,0,0,0,0
CCCC(=O)NC(c1ccc(C)cc1)c1ccc2cccnc2c1O (stereo not drawn),3.7µM,?,21µM,0,?,31
CCCCCCCC(=O)NNC(=O)c1c(O)c2ccccc2n(CC)c1=O,18.4µM,?,?,0,?,0
CN(CCNC(=O)c1ccc(CS(=O)(=O)c2ccc(Br)cc2)o1)CCc1ccccc1,0,0,0,-54.7,0,0
Cc1nn(-c2cccc(Cl)c2)c(Cl)c1/C=N/NC(=O)c1cccnc1,0,0,?,0,0,0
O=c1[nH]c(SCc2nc3c(cnn3-c3ccccc3)c(=O)[nH]2)nc2ccccc12,?,0,?,0,2.06µM,0
Cn1c(=O)c2cc(C(=O)NCCCN3CCN(c4ccc(F)cc4)CC3)sc2c2ccccc21,0,-,-,-,0,0
CCc1ccc(S(=O)(=O)/N=C2\C=C(NS(=O)(=O)c3ccccc3)C(=O)c3ccccc32)cc1,0,0,0,?,0,0
Cc1cc2oc3c(c(=O)c2cc1C)C(c1cccc(Br)c1)N(Cc1ccco1)C3=O (stereo not drawn),0,0,10µM,0,0,0
Cc1noc(C)c1COc1ccc(C(=O)NNC(=O)c2ccccc2F)cc1,0,12µM,0,0,?,0
COc1ccc(CNC(=O)C(=O)NCC2CCCO2)cc1 (stereo not drawn),0,0,?,?,18µM,0
CNC(=O)c1sc(-c2ccccn2)nc1C,0,0,0,0,0,0
COc1cc(Cl)c(NC2=CC(=O)C(=O)c3ccccc32)c(OC)c1,8.2µM,8.2µM,3.3µM,?,9.2µM,0
CO/N=C\CC(=O)Nc1ccc(Cl)cc1Cl,5.8µM,7.3µM,16µM,0,?,0
COc1ccc(N2CCN(C(=O)CCc3c(C)nc4cc(-c5cccc(F)c5)nn4c3C)CC2)cc1,0,-,-,-,0,0
O=C(COc1ccc(/C=C\[N+](=O)[O-])cc1)N1CCOCC1,0,0,0,0,0,0
C=C(C)Cn1c2ccc(NC(=O)CCc3cccc(Cl)c3)cc2c(=O)n1C,?,-,-,0,?,45
SMILES,KB-V1 MDR tox,SW480 rerep,MCF10A rereplic,D3 antag,KB-3-1 cytotox,DRD3 agonist
Cc1ccc(CNCc2ccccc2Cl)s1,0,-,-,-,0,0
O=C(/C=C\N1CCOCC1)c1ccc(Br)cc1,0,0,5.8µM,0,0,0
CCOC(=O)c1c(NC(C)=O)c2c3c(sc2n1Cc1nc(-c2ccccc2C)oc1C)CCCC3,?,-,-,-,?,0
COc1ccccc1NC(=O)CSc1nc2n[nH]c(C)c2c(=N)n1-c1ccccc1Cl,16.4µM,0,?,0,?,0
COc1cccc(NC(=O)c2oc3ccccc3c2NC(=O)C(C)(C)C)c1,0,?,25.9µM,0,0,0
Clc1ccc(CO/N=C/c2c(-c3ccccc3)nc3n2CCS3)c(Cl)c1,14.6µM,0,?,0,0,0
O=C(NC1CCN(Cc2ccc(Cl)cc2)CC1)c1cn(-c2ccccc2)nc1-c1cccnc1,0,0,21µM,-62,?,0
CCN1C(C(=O)c2ccccc2)=C(OC(=O)c2ccc(Cl)cc2)c2ccccc2S1(=O)=O,-,-,-,-,-,0
CCN1CCc2c(sc(NC(=O)c3cc4ccccc4cc3OC)c2C(N)=O)C1,0,11.6µM,18.4µM,0,?,0
CCOc1cc(/C=C2\C(=O)ON=C2c2ccccc2)cc(Br)c1O,?,?,9.2µM,0,?,0
O=c1oc2ccccc2c(Nc2ccc3ccccc3c2)c1[N+](=O)[O-],0,0,?,-85.7,?,0
Cc1cc(C)c2c(N)c(C(=O)Nc3ccc(C)c(C)c3)sc2n1,0,?,?,0,0,0
O=C(Nc1ccc2nc(SCC(=O)N3CCOCC3)sc2c1)c1ccc(F)cc1,-,-,-,-,-,0
C/C=C/c1ccc(OCCN2CCc3ccccc3C2)c(OC)c1,?,0,?,-75.8,0,0
Cc1nc2nc(-c3ccccc3)cn2nc1C,20.6µM,?,0,0,0,0
O=C1C(Cl)=C(NCCc2ccccc2)C(=O)c2ccccc21,?,5.2µM,?,-71,?,0
COc1ccc(CCn2c(C)cc(C(=O)CSc3nc(N)cc(=O)[nH]3)c2C)cc1,0,0,?,0,0,34.9
Cc1cc(C)c2cc(C)c3nnc(SCC(=O)NCc4ccc5c(c4)OCO5)n3c2c1,2.3µM,0,0,0,0,0
CCOc1ccc(NC(=O)c2cc3ccccc3cc2O)cc1,0,0,16µM,0,0,0
CC(NC(=O)/C(C#N)=C/c1ccc(OCC(=O)O)cc1)c1ccccc1 (stereo not drawn),0,0,?,0,0,0
O=c1cc(CSc2ccccc2)[nH]c2ccccc12,0,0,0,0,0,0
c1ccc(-c2nc3ccccc3[nH]2)cc1,0,0,0,-93.6,0,0
CCC(c1nnnn1CCOC)N(Cc1ccc(C)cc1)Cc1cc2cc(OC)ccc2[nH]c1=O (stereo not drawn),23.1µM,0,0,0,?,0

# Source: PubChem BioAssay (National Center for Advancing Translational Sciences (NCATS))
